# A selection: hits, their analogues and other compounds. The true share with any hit is near 3.4%.
# ssDAF12 agonist – S. stercoralis DAF-12 nuclear receptor activators, primary screen, cell-based, luminescence, HEK293, GRIP1 co-expression, lit1-tk-luc. Nuclear hormone receptor DAF-12 (Strongyloides stercoralis). HEK293 ssDAF-12/GRIP1 lit1-tk-luc reporter; % of 3 µM dafachronic acid response. activation, % at 6.8 µM. actives 1% (n = 370,000);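 active means activation above the mean over all tested compounds plus 3 SD, cut at about 0.9% in these data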
# APP 5'UTR act – activators of APP 5'UTR luciferase reporter, primary screen, SH-SY5Y cells; SH-SY5Y APP 5'UTR luciferase reporter, luminescence; zero percent = DMSO vehicle wells; activation, % at 2 µM; actives 1% (n = 190,000); AID 1276, 2008;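 active means activation above a set limit, based on mean plus 3 SD of controls, cut at about 140% in these data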
# hcDAF12 agonist – H. contortus DAF-12 nuclear receptor activators, primary screen, cell-based, luminescence, HEK293, lit1-tk-luc reporter. HEK293 hcDAF-12 lit1-tk-luc reporter; 0% DMSO, 100% Δ7-dafachronic acid. AID 652067, 2013. actives 1.4% (n = 370,000). activation, % at 6.8 µM;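 active means activation above the mean of all tested compounds plus 3 SD, cut at about 5.5% in these data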
# hgDAF12 agonist – H. glycines DAF-12 receptor agonists, primary screen, cell-based, luminescence, HEK293, GAL4 fusion, UAS-luciferase | HEK293 GAL4-hgDAF12 UAS-luciferase reporter, agonist luminescence; normalized to butyrate control | activation, % at 6.8 µM | actives 1.8% (n = 370,000);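 active means activation above a cutoff set at the mean of all screened compounds plus 3 SD, cut at about 10% in these data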
# NF-kB expr up – activators of NF-kB expression in neurons, primary screen, cell-based, HTS | human neuronal cells, NF-kB reporter expression; stronger effect = higher value | fold change at 12.5 µM | actives 1.6% (n = 190,000) | AID 1239, 2008; in the data active means fold change above about 3.3
# A number is an active result; - = inactive; . = no result given.
SMILES,ssDAF12 agonist,APP 5'UTR act,hcDAF12 agonist,hgDAF12 agonist,NF-kB expr up
O=C(NC(=S)Nc1ccc(Cl)cn1)c1cccs1,1.1,186.4,-,-,4.03
CCOC(=O)CC[C@@H]1CC[C@]2(CCCN(C(=O)C3CCCCC3)C2)O1,-,.,-,-,.
CCN(CC)S(=O)(=O)c1ccc2c(c1)nc(-c1ccccn1)n2C,-,.,6.2,-,.
O=C1c2ccccc2C(c2nnnn2Cc2ccccc2)N1CCOc1ccccc1 (centres undefined),-,.,8.2,18.9,.
COc1ccc(NC(=O)C2C(c3ccc4c(c3)OCO4)=Nc3ccccc3N2C(C)=O)cc1 (centres undefined),-,.,6.2,-,.
COc1ccc(S[C@]2(C(=O)N(C)C)CC(=O)N(C(=O)CCc3ccccc3)[C@@H]2c2ccc(OC)cc2)cc1,-,.,-,-,.
COc1cc2ccccc2cc1C(=O)Nc1ccc(O)cc1,1.4,.,-,-,.
CCOC(=O)[C@@]12CCCC3=C1N(CCC3)C(=O)[C@H]2CC(=O)NCCCN1CCCC1=O,-,.,-,-,.
CCOC(=O)C1=C(c2ccccc2)O/C(=C(/C#N)C(F)(F)F)S1,.,-,.,.,8.6
Cc1ccc2nc(-c3ccncc3)[nH]c2c1,-,.,-,11.3,.
c1ccc2c(c1)Cc1cc3ccccc3nc1-2,1.2,.,16.7,15.0,.
COCCCN1C(=O)[C@H](CC(=O)NCCCN2CCCC2=O)[C@]2(C(=O)OC)CCCCC=C12,-,.,-,-,.
O=C(OCC(=O)c1c[nH]c2ccccc12)c1cccc([N+](=O)[O-])c1,1.8,.,-,-,.
CCn1c(SCC(=O)Nc2ccccc2-c2ccccc2)nnc1-c1ccc(C)cc1,-,.,-,-,.
Cc1ccc2nc(NC(=O)c3ccco3)sc2c1,-,-,-,-,-
Cc1ccc(C(=O)c2ccc(C)cc2)cc1,-,-,-,-,-
Clc1ccccc1CSc1ncn(-c2ccccc2)n1,-,-,-,11.3,-
CCOc1cccc(C(=O)Nc2ccncc2)c1,-,-,-,-,-
O=c1cc(CN2CCN(c3ccccc3O)CC2)nc2sccn12,-,-,-,-,-
CCCN(CC1CC1)C(=O)c1ccc(CNC(=O)c2cccc(Br)c2)cc1,-,.,-,-,.
CCn1c(SCC(=O)NN=Cc2cccc(OCc3ccccc3)c2)nnc1-c1ccc(OC)c(OC)c1,-,.,-,-,.
CCC(=O)N1CCC1(C)C(=O)Nc1cc(-c2ccccc2)nn1C (centres undefined),-,.,-,10.5,.
CCOC(=O)[C@]12CCCCC/C=C\1N(Cc1ccc(OC)cc1)C(=O)[C@H]2CC(=O)NCc1cccc2ccccc12,-,.,-,-,.
Clc1ccc(CSc2nnc(-c3cccs3)o2)cc1Cl,-,.,-,-,.
Cc1ccc(S(=O)(=O)Nc2cc(C(=O)O)ccc2N2CCC(C)CC2)cc1C,-,.,-,-,.
SMILES,ssDAF12 agonist,APP 5'UTR act,hcDAF12 agonist,hgDAF12 agonist,NF-kB expr up
CCN(Cc1cn(Cc2ccccc2)nn1)S(=O)(=O)c1ccccc1Br,-,.,-,-,.
C=CCNc1nc2cc(-c3ccccc3OC)sc2c(=O)n1C,-,.,-,11,.
O=C(Cc1c[nH]c2ccccc12)Nc1ccc(Nc2cccnc2)c(-c2ccc(-c3ccccc3)cc2F)c1,-,.,5.7,-,.
COc1cc2c(cc1NC(=O)C(C)OC(=O)c1ccc(S(=O)(=O)Nc3ccccc3Cl)cc1)oc1ccccc12 (centres undefined),-,-,5.8,-,.
Cc1ccc(S(=O)(=O)N2CCCN(C(=O)c3cc4ccccc4[nH]3)CC2)cc1,-,.,5.8,-,.
O=C(c1cc(F)ccc1F)N1CCCC(c2nc(-c3cccs3)no2)C1 (centres undefined),-,.,-,-,.
COc1cc(C2C(S(=O)(=O)c3ccccc3)CON2C)ccc1OCc1ccc(F)cc1 (centres undefined),-,-,-,-,6.6
O=C(NC(=S)Nc1ccc(N2CCCCC2)cc1)c1cccs1,-,136.2,-,12.4,-
O=C(c1ccccc1)c1coc2ccc(O)c(Cl)c12,-,-,-,-,-
N/C(=N\OC(=O)CC1CCCCC1)c1ccncc1,-,-,-,-,-
CSc1nnc(-c2ccccc2)c(-c2ccccc2)n1,-,.,-,-,.
COC(=O)C1CN(Cc2cn(Cc3ccccc3)nn2)CCS(=O)(=O)N1Cc1ccc(C)cc1 (centres undefined),-,.,-,-,.
Cc1ccc2c(c1)c(N=Nc1ccc([N+](=O)[O-])cc1)c(O)n2C,-,.,6.0,-,.
N/C(=N\OC(=O)COc1ccc(Cl)cc1Br)c1cccnc1,-,-,-,11,-
COC(=O)[C@]12C[C@H](CC(=O)N3CCCCC3)C(=O)N(Cc3ccc(Cl)cc3Cl)C1=C[C@H](COCc1ccccc1)O[C@@H]2C,-,.,-,-,.
O=C(/C=C/c1ccc(Cl)cc1Cl)c1ccc[nH]1,-,-,-,-,-
OCCC1CN(Cc2cc(F)ccc2-n2cccn2)CCN1C1CCCC1 (centres undefined),1.7,.,-,-,.
O=C(c1ccc2ccccc2c1)N1CCN(c2ccc(O)cc2)CC1,-,-,-,-,4.1
COc1ccc(CN2C(=O)c3ccccc3C2c2nnnn2Cc2ccccc2)cc1 (centres undefined),-,.,-,-,.
CCOc1ccc(OCc2ccc(C(=O)OCc3ccccn3)o2)cc1,-,-,-,-,4.4
CCN(CC)c1ccc(NC(=S)NC(=O)c2cccs2)cc1,-,-,-,11.1,-
CCCc1nc([N+](=O)[O-])c(S(=O)(=O)c2ccccc2)n1CC(C)C,-,-,-,10,-
Cc1ccccc1OC1CCN(C(=O)C2CCC(=O)N(C3CCCC3)C2)CC1 (centres undefined),-,.,-,-,.
O=S(=O)(NCc1cn(Cc2ccccc2)nn1)c1ccccc1Br,-,.,-,-,.
Fc1cccc(C2NN=C(c3ccccc3)S2)c1 (centres undefined),2.3,182,10,28,9
COc1cc2c(cc1NC(=O)c1ccco1)CCCC2,-,-,5.7,-,-
N=C1SC(CC(=O)Nc2ccccc2[N+](=O)[O-])C(=O)N1c1ccccc1 (centres undefined),1.6,.,-,-,.
Nn1c(SCC(=O)NC2CCCCC2)nnc1-c1cc(-c2ccccc2)n[nH]1,-,.,-,-,.
COc1ccc(CNCC#Cc2ccc(C)cc2)c(OC)c1,-,.,-,-,.
CC(=O)c1ccc(NC(=O)Nc2cccc(Cl)c2)cc1,-,-,-,12.9,3.63

# High-throughput results (PubChem BioAssay)
